Assay [1] deals with Cell division control protein 42 homolog (Homo sapiens) (UniProt P60953). In words: activated mutant Cdc42 GTP-binding inhibitors, dose response, biochemical, multiplex bead flow cytometry, Bodipy-FL-GTP (AID 1333;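 active = fitted half-maximal concentration within the tested dose range, moderate curve steepness, a statistically real signal drop, and little compound fluorescence or tag-binding interference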). Background: In flow cytometry, cells or beads pass a laser one at a time.
Sequence of Cell division control protein 42 homolog (Homo sapiens) (P60953 whole entry, looked up): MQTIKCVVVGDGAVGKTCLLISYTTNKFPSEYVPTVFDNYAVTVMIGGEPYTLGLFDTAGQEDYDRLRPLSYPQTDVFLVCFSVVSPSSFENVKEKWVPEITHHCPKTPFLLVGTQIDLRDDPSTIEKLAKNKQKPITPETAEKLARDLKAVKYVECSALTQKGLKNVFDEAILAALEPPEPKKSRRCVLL
The target is the same in assay [2]. In words: wildtype Cdc42 GTP-binding inhibitors, dose response, biochemical, multiplex bead flow cytometry, Bodipy-FL-GTP (AID 1334;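 active = fitted half-maximal concentration within the tested range, moderate curve steepness, significant signal drop, and little compound fluorescence or bead-linkage interference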). The conditions noted are these: bead-based flow cytometry, Bodipy-FL-GTP binding to GST-Cdc42; at 100 µM (top of the series) unless noted.
The target in assay [3] is GTPase HRas (Homo sapiens) (UniProt P01112). As to the kind of experiment: inhibitors of GTP binding to wildtype Ras, dose response, biochemical, multiplex bead flow cytometry (AID 1335). The settings on record: bead-based flow cytometry, Bodipy-GTP binding to GST-Ras; at 100 µM (top of the series) unless noted.
Sequence of GTPase HRas (Homo sapiens) (P01112 whole entry, looked up): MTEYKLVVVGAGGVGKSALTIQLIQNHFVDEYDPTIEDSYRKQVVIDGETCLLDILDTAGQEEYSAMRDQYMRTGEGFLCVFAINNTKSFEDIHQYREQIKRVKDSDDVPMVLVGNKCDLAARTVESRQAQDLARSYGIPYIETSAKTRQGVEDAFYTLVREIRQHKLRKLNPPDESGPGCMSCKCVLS
The test system of assay [4] is Ras-related protein Rab-7a (dog), GTP binding. In words: Rab7 GTP binding inhibitors, potency, dose response, biochemical, wildtype, multiplex bead flow cytometry (AID 1336; call rule not given here).
The target in assay [5] is Ras-related C3 botulinum toxin substrate 1 (Homo sapiens) (UniProt P63000). As to the kind of experiment: wildtype Rac1 GTP binding inhibitors, dose response, biochemical, multiplex bead flow cytometry (AID 1340;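 active = dose curve with midpoint inside tested range, moderate steepness, plateau gap beyond fit error, low compound glow and bead-link interference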). The conditions noted are these: GST-Rac1 beads, Bodipy-FL-GTP binding; at 100 µM (top of the series) unless noted.
For assay [6], the target named is GTPase HRas (Homo sapiens) (UniProt P01112). In words: activated Ras mutant GTP binding inhibitors, dose response, biochemical, multiplex bead flow cytometry (AID 1341;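 active = dose-response curve with midpoint inside the tested range, moderate steepness, significant amplitude and little compound fluorescence or bead-attachment interference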;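 note: GST-tagged constitutively activated Ras mutant immobilized on beads and multiplexed with other GTPases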).

The text below walks through data of PubChem BioAssay.

For part of these data: Entries with a potency or affinity are not part of this list. Calls of active or inactive are those of the source.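 Rule for the calls, unless noted: active = fitted half-maximal concentration within 10 nM to 100 µM, steepness 0.5 to 2, significant signal drop, low assay interference; inactive = the rest.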

For the compound `CCn1cc(C(=O)O)c(=O)c2cc(F)c(N/N=C/c3ccccc3[N+](=O)[O-])cc21`, the result in assay [1], in assay [4] and in assay [6] was inactive. Further, the fluorescence, percent of control (lower = inhibition) in assay [2] is 32.3%. This compound also displayed a GTP binding, percent of control in assay [3] of 44%. The same compound had a GTP binding signal, raw median fluorescence (lower = inhibition) (MCF (arbitrary fluorescence units)) in assay [5] of 110.
On to `CCCCCN1CC(O)=C(c2nc(-c3ccc(Cl)cc3)cs2)C1=N`, for which the outcome in assay [1], in assay [4] and in assay [6] was inactive. In addition, the fluorescence, percent of control (lower = inhibition) in assay [2] was 88.4%. The compound further came in with a GTP binding, percent of control in assay [3] of 167%. In addition, the GTP binding signal, raw median fluorescence (lower = inhibition) (MCF (arbitrary fluorescence units)) in assay [5] was determined as 184.
As to `O=C(O)COc1ccccc1/C=N/NC(=O)c1cccc(S(=O)(=O)Nc2cccc(Cl)c2)c1`, the compound was classed as inactive in assay [1], in assay [4] and in assay [6]. In addition, the fluorescence, percent of control (lower = inhibition) in assay [2] turned out to be 36.3%. Moreover, the GTP binding, percent of control in assay [3] came to 79.8%. In addition, the GTP binding signal, raw median fluorescence (lower = inhibition) (MCF (arbitrary fluorescence units)) in assay [5] turned out to be 124.
`N#CC(C#N)=C1C=CC=CN1/C(=C\c1ccccc1Cl)C(=O)c1ccccc1`: the compound was classed as inactive in assay [1], in assay [4] and in assay [6]. In addition, the fluorescence, percent of control (lower = inhibition) in assay [2] stood at 26.2%. Also, in assay [3], the GTP binding, percent of control was 76.3%. This compound came in with a GTP binding signal, raw median fluorescence (lower = inhibition) (MCF (arbitrary fluorescence units)) in assay [5] of 226.
As to `CCOC(=O)Cn1nnnc1C(CC)N(Cc1cccs1)Cc1cc2ccc(OC)cc2[nH]c1=O` (stereo unspecified), the compound was called inactive in assay [1], in assay [4] and in assay [6]. For the same compound, in assay [2], the fluorescence, percent of control (lower = inhibition) worked out at 97.8%. In assay [3], this compound had a GTP binding, percent of control of 173%. Further, the GTP binding signal, raw median fluorescence (lower = inhibition) (MCF (arbitrary fluorescence units)) in assay [5] turned out to be 194.
On to `O=C(C#Cc1ccc(-c2ccccc2)cc1)c1ccc([N+](=O)[O-])cc1`, for which the result in assay [1], in assay [4] and in assay [6] was inactive. For the same compound, the fluorescence, percent of control (lower = inhibition) in assay [2] stood at 44.5%. In assay [3], this compound had a GTP binding, percent of control of 196%. Moreover, the GTP binding signal, raw median fluorescence (lower = inhibition) (MCF (arbitrary fluorescence units)) in assay [5] was 51.8.
Turning to `COc1cc(/C=C2\SC(c3ccccc3)=NC2=O)cc(Cl)c1O`, the outcome in assay [1], in assay [4] and in assay [6] was inactive. In addition, the fluorescence, percent of control (lower = inhibition) in assay [2] is 26.3%. Further, in assay [3], the GTP binding, percent of control was determined as 71%. In assay [5], the GTP binding signal, raw median fluorescence (lower = inhibition) (MCF (arbitrary fluorescence units)) was found to be 190.
For the compound `Nc1c(C(=O)C2CC2)sc2nc(-c3cccs3)cc(C(F)(F)F)c12`, the call in assay [1], in assay [4] and in assay [6] was inactive. In assay [2], the fluorescence, percent of control (lower = inhibition) stood at 495%. Besides, in assay [3], the GTP binding, percent of control was 441%. This compound also had a GTP binding signal, raw median fluorescence (lower = inhibition) (MCF (arbitrary fluorescence units)) in assay [5] of 468.
For the compound `Cc1ccc2c(c1)c1nnc(SCC(=O)Nc3cccc(Cl)c3C)nc1n2CC(=O)O`, the compound was called inactive in assay [1], in assay [4] and in assay [6]. Besides, the fluorescence, percent of control (lower = inhibition) in assay [2] was found to be 35.2%. Besides, the GTP binding, percent of control in assay [3] is 80.1%. In assay [5], this compound showed a GTP binding signal, raw median fluorescence (lower = inhibition) (MCF (arbitrary fluorescence units)) of 245.
In the case of `C=CCNC(=O)c1cc2c(=O)n3cc(C)ccc3nc2nc1NCC1CCCO1` (stereo unspecified), the result in assay [1], in assay [4] and in assay [6] was inactive. The fluorescence, percent of control (lower = inhibition) in assay [2] is 51.6%. The compound further returned a GTP binding, percent of control in assay [3] of 58.6%. In assay [5], the GTP binding signal, raw median fluorescence (lower = inhibition) (MCF (arbitrary fluorescence units)) was found to be 226.
Turning to `O=C1c2ccccc2-n2c1nc1ccccc1c2=O`, the call in assay [1], in assay [4] and in assay [6] was inactive. Besides, in assay [2], the fluorescence, percent of control (lower = inhibition) stood at 35.1%. The compound further displayed a GTP binding, percent of control in assay [3] of 78.8%. The same compound registered a GTP binding signal, raw median fluorescence (lower = inhibition) (MCF (arbitrary fluorescence units)) in assay [5] of 204.
For `CCCOC(=O)NC1CCS(=O)(=O)C1` (stereo unspecified), the outcome in assay [1], in assay [4] and in assay [6] was inactive. The fluorescence, percent of control (lower = inhibition) in assay [2] was 99.8%. For the same compound, the GTP binding, percent of control in assay [3] was found to be 159%. Besides, in assay [5], the GTP binding signal, raw median fluorescence (lower = inhibition) (MCF (arbitrary fluorescence units)) turned out to be 198.
Take `Oc1c(C=Nc2ccccc2)sc(=S)n1Cc1ccccc1`: the call in assay [1], in assay [4] and in assay [6] was inactive. Besides, the fluorescence, percent of control (lower = inhibition) in assay [2] came to 34.6%. The GTP binding, percent of control in assay [3] turned out to be 75.7%. In addition, the GTP binding signal, raw median fluorescence (lower = inhibition) (MCF (arbitrary fluorescence units)) in assay [5] is 232.
Turning to `N=C1/C(=C\c2ccc(SCc3ccco3)o2)C(=O)N=C2SC=NN12`, the compound was called inactive in assay [1], in assay [4] and in assay [6]. Further, the fluorescence, percent of control (lower = inhibition) in assay [2] is 64.2%. This compound returned a GTP binding, percent of control in assay [3] of 108%. The compound further yielded a GTP binding signal, raw median fluorescence (lower = inhibition) (MCF (arbitrary fluorescence units)) in assay [5] of 112.
On to `O=C(CN1C(=O)S/C(=C/c2cccnc2)C1=O)N1CCOCC1`, for which the compound was classed as inactive in assay [1], in assay [4] and in assay [6]. Also, the fluorescence, percent of control (lower = inhibition) in assay [2] was 54.1%. Also, the GTP binding, percent of control in assay [3] was found to be 68.5%. In addition, the GTP binding signal, raw median fluorescence (lower = inhibition) (MCF (arbitrary fluorescence units)) in assay [5] amounted to 221.
As for `Cc1cc(C)n2nc(C(=O)Nc3cccc(S(=O)(=O)N4CCCC4)c3)nc2n1`, the call in assay [1], in assay [4] and in assay [6] was inactive. The fluorescence, percent of control (lower = inhibition) in assay [2] is 33.5%. Also, in assay [3], the GTP binding, percent of control was found to be 78.7%. For the same compound, in assay [5], the GTP binding signal, raw median fluorescence (lower = inhibition) (MCF (arbitrary fluorescence units)) was determined as 227.
